Measurements reported in the supplement of paper PMC9023506.
Counter-ions that a name gives are not always drawn.

test system: Danio rerio larvae (5 dpf); assay: optomotor response to green moving lines, difference vs DMSO (percentage points (treated minus DMSO)); higher = more of the behaviour than the DMSO vehicle control; conditions: 10 µM; exposure time: 3 h pre-incubation + 3 h imaging
Method: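 5-dpf wild-type zebrafish larvae were imaged in 96-well plates. They were treated with 190 Tocris FDA-approved drugs at 10 µM (1 µl/ml DMSO) for 3 h before and 3 h during imaging at 28.5 °C, 48 larvae per drug. Automated image analysis gave % time moving and optomotor responses. Values are drug group mean minus DMSO vehicle mean (n=844), in percentage points, for 10 behaviours.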

SMILES | optomotor response to green moving lines
Cc1ccc(-c2cc(C(F)(F)F)nn2-c2ccc(S(N)(=O)=O)cc2)cc1 [Celecoxib] | 0.469
CCOC(=O)N1CCC(=C2c3ccc(Cl)cc3CCc3cccnc32)CC1 [Loratidine] | -5.38
Nc1nc(Cl)nc2c1ncn2[C@@H]1O[C@H](CO)[C@@H](O)[C@@H]1F [Clofarabine] | 7.3
CCOC(=O)c1ncn2c1CN(C)C(=O)c1cc(F)ccc1-2 [Flumazenil] | 15
C#C[C@]1(O)CC[C@H]2[C@@H]3CCC4=CC(=O)CC[C@@H]4[C@H]3CC[C@@]21CC [Levonorgestrel] | 5.26
COc1cccc2c1C(=O)c1c(O)c3c(c(O)c1C2=O)C[C@@](O)(C(=O)CO)C[C@@H]3O[C@H]1C[C@H](N)[C@H](O)[C@H](C)O1 [Doxorubicin hydrochloride] | -8.47
CC(C)COCC(CN(Cc1ccccc1)c1ccccc1)N1CCCC1 (stereo not given) [Bepridil hydrochloride] | -2.16
CC(CCc1ccc(O)cc1)NCCc1ccc(O)c(O)c1 (stereo not given) [Dobutamine hydrochloride] | 4.26
CCCc1nc(C(C)(C)O)c(C(=O)O)n1Cc1ccc(-c2ccccc2-c2nnn[nH]2)cc1 [Olmesartan] | -2.59
CN1CCN2c3ncccc3Cc3ccccc3C2C1 (stereo not given) [Mirtazapine] | -1.59
CC(=O)S[C@@H]1CC2=CC(=O)CC[C@]2(C)[C@H]2CC[C@@]3(C)[C@@H](CC[C@@]34CCC(=O)O4)[C@H]12 [Spironolactone] | 3.9
COc1ccccc1OCCNCC(O)COc1cccc2[nH]c3ccccc3c12 (stereo not given) [Carvedilol] | -14.2
CC(=O)Oc1ccccc1C(=O)O [Aspirin] | -12.5
CC1CNc2c(cccc2S(=O)(=O)N[C@@H](CCCNC(=N)N)C(=O)N2CC[C@@H](C)C[C@@H]2C(=O)O)C1 (stereo not given in full) [Argatroban] | -1.18
COc1cc(N)c(Cl)cc1C(=O)NC1CCN(CCCOc2ccc(F)cc2)CC1OC (stereo not given) [Cisapride] | 5.81
CCOc1cc(CC(=O)N[C@@H](CC(C)C)c2ccccc2N2CCCCC2)ccc1C(=O)O [Repaglinide] | 4.27
CC(C)(C(=O)O)c1ccc(C(O)CCCN2CCC(C(O)(c3ccccc3)c3ccccc3)CC2)cc1 (stereo not given) [Fexofenadine hydrochloride] | 3.69
C[C@@H]1C[C@H]2[C@@H]3CCC4=CC(=O)C=C[C@]4(C)[C@@]3(F)[C@@H](O)C[C@]2(C)[C@@]1(O)C(=O)CO [Dexamethasone] | 1.46
Cc1ccc(NC(=O)c2ccc(CN3CCN(C)CC3)cc2)cc1Nc1nccc(-c2cccnc2)n1 [Imatinib mesylate] | -13.4
CNS(=O)(=O)Cc1ccc2[nH]cc(CCN(C)C)c2c1 [Sumatriptan succinate] | 3.74

SMILES | optomotor response to green moving lines
N[C@@H]1[C@H]2CN(c3nc4c(cc3F)c(=O)c(C(=O)O)cn4-c3ccc(F)cc3F)C[C@@H]12 [Trovafloxacin mesylate] | -4.23
Cc1cccc(CN2CCN(C(c3ccccc3)c3ccc(Cl)cc3)CC2)c1 (stereo not given) [Meclizine dihydrochloride] | -8.55
CNCc1ccc(-c2[nH]c3cc(F)cc4c3c2CCNC4=O)cc1 [Rucaparib camsylate] | 1.55
COCCCOc1cc(C[C@@H](C[C@H](N)[C@@H](O)C[C@H](C(=O)NCC(C)(C)C(N)=O)C(C)C)C(C)C)ccc1OC [Aliskiren hemifumarate] | -4.53
COc1cc(Nc2c(C#N)cnc3cc(OCCCN4CCN(C)CC4)c(OC)cc23)c(Cl)cc1Cl [Bosutinib] | 2.65
COc1ccc(-c2ccc3cc(C(=O)O)ccc3c2)cc1C12CC3CC(CC(C3)C1)C2 [Adapalene] | -2.82
COc1cc2nc(N3CCN(C(=O)c4ccco4)CC3)nc(N)c2cc1OC [Prazosin hydrochloride] | -10.2
Nc1cc(N2CCCCC2)nc(N)[n+]1[O-] [Minoxidil] | -7.05
O=C(NCC1CCCCN1)c1cc(OCC(F)(F)F)ccc1OCC(F)(F)F (stereo not given) [Flecainide acetate] | 18.1
CCOc1nc2cccc(C(=O)O)c2n1Cc1ccc(-c2ccccc2-c2nnn[nH]2)cc1 [Candesartan] | 0.689
NS(=O)(=O)Cc1noc2ccccc12 [Zonisamide] | 8.43
OCCN(CCO)c1nc(N2CCCCC2)c2nc(N(CCO)CCO)nc(N3CCCCC3)c2n1 [Dipyridamole] | 5.01
OCCN1C[C@H](O)[C@@H](O)[C@H](O)[C@H]1CO [Miglitol] | 2.58
CS(=O)(=O)CCNCc1ccc(-c2ccc3ncnc(Nc4ccc(OCc5cccc(F)c5)c(Cl)c4)c3c2)o1 [Lapatinib] | 0.954
CC(C)c1nc(N(C)S(C)(=O)=O)nc(-c2ccc(F)cc2)c1/C=C/[C@@H](O)C[C@@H](O)CC(=O)O [Rosuvastatin calcium] | 2.28
CCc1ccc(CCOc2ccc(CC3SC(=O)NC3=O)cc2)nc1 (stereo not given) [Pioglitazone hydrochloride] | -7.6
C[C@H]1O[C@H](O[C@H]2[C@H](O)[C@@H](O)[C@@H](O[C@H]3[C@H](O)[C@@H](O)C(O)O[C@@H]3CO)O[C@@H]2CO)[C@H](O)[C@@H](O)[C@@H]1N[C@H]1C=C(CO)[C@@H](O)[C@H](O)[C@H]1O (stereo not given in full) [Acarbose] | 6.59
Cc1cccc(C)c1OCC(C)N (stereo not given) [Mexiletine hydrochloride] | -1.17
Cn1cnc([N+](=O)[O-])c1Sc1ncnc2[nH]cnc12 [Azathioprine] | -1.06
C[C@H]1C[C@@H]2[C@H]([C@@H](O)C[C@@]3(C)[C@H]2CC[C@]3(O)C(=O)CO)[C@@]2(C)C=CC(=O)C=C12 [Methylprednisolone] | 5.3
